SMILES strings stand for the structures. Records with an inconclusive call do not appear. Active and inactive are the calls of the source. The rule behind the calls is not given here.

This test can be described thus: Vero cell viability loss – purified and synthesized compounds, set 6, cytotoxicity control for M. tuberculosis inhibitor project, dose response (AID 588445). To be noted: cytotoxicity counter-screen; series mostly up to 100 µM. Background: Counterscreens check selectivity or assay interference.
On to `CC1CC(C)CN(C(=O)C2CCC(CNc3c(N4CCCCC4)c(=O)c3=O)CC2)C1` (stereo unspecified), for which the outcome was inactive.

On to `CCOC(=O)CSc1ncnc2c1cnn2-c1ccc(C)cc1C`, for which the molecule was called inactive.

Take `CC(C)OC(=O)CSc1ncnc2c1cnn2-c1ccccc1`: the result was inactive.

For `COC(=O)CSc1ncnc2c1cnn2-c1ccc(C)cc1C`, the molecule was called inactive.

On to `COc1ccc(N2CCN(C(=O)c3ccc(CNc4c(N5CCOCC5)c(=O)c4=O)cc3)CC2)cc1`, for which the outcome was inactive.

As for `CCOC(=O)CSc1ncnc2c1cnn2-c1ccccc1`, the result was inactive.
